Results published in PubChem BioAssay.
Active and inactive are the calls of the source. Unless noted, no rule for the calls is given here.

Columns and labels:
[1] = resazurin metabolic signal in HepG2 cells – cell-based, resazurin fluorescence, 24 h, PK04 Diversity Set, profiling panel (AID 1172); conditions: HepG2 viability, higher = more signal
[2] = budding yeast growth changes without added modifier – OD600, strain BY4716, 24 h, basal condition, primary screen (AID 1173); conditions: S. cerevisiae BY4716 growth, OD600, 24 h; higher = more signal, called active from +8 up or from −8 down
[3] = viability profiling in MM1S myeloma cells – cell-based, resazurin fluorescence, basal, 24 h, PK04 Diversity Set, profiling panel (AID 1174); conditions: higher = more signal, called active from +8 up or from −8 down;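 also: MM1S multiple myeloma cell line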
[4] = molecular target: Dihydroorotate dehydrogenase (quinone), mitochondrial (Plasmodium falciparum (isolate 3D7)) (UniProt Q08210); assay: inhibition of P. falciparum DHODH – biochemical, C-terminal His tag, absorbance 600 nm, primary screen (AID 1175); conditions: PfDHODH enzyme, DCIP absorbance 600 nm; higher = more signal, called active from +8 up or from −8 down;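 also: recombinant parasite enzyme with a five histidine tag at its C terminus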
Dihydroorotate dehydrogenase (quinone), mitochondrial (Plasmodium falciparum (isolate 3D7)), sequence (Q08210 whole entry, looked up): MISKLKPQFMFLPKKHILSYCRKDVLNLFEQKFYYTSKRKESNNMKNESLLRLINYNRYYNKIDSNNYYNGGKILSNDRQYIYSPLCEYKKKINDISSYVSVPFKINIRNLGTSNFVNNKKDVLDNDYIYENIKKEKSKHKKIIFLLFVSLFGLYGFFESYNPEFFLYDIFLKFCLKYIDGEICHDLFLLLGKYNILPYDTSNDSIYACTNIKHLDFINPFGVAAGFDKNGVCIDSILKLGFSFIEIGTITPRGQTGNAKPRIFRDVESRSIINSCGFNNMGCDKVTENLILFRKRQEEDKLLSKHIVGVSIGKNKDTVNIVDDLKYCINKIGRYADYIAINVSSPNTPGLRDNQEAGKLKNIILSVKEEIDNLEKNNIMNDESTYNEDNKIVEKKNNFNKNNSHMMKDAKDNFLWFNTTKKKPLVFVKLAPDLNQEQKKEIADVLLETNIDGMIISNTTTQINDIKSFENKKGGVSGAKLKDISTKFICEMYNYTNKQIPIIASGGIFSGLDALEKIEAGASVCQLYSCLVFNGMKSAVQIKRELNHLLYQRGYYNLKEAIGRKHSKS

[5] = inhibition of PAO1 biofilm formation – strain PAO1, LB-PBS medium, absorbance 600 nm, primary screen (AID 1176); conditions: P. aeruginosa PAO1 growth/biofilm, A600, 12 h; higher = more signal
[6] = growth modulation of vineyard yeast isolate – strain RM11-1a, OD600, basal, 24 h, primary screen (AID 1177);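 also: cultures grown under basal conditions with no added stressor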; conditions: S. cerevisiae RM11-1a growth, OD600, 24 h; higher = more signal, called active from +8 up or from −8 down
[7] = growth of efflux-deficient E. coli DRC39 – strain DRC39, OD650, 24 h, E. coli filamentation inducers, primary screen (AID 1178);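 also: growth measured as culture turbidity by optical density at 650 nm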; conditions: E. coli DRC39 acrAB, higher = more signal, called active from +8 up or from −8 down
[8] = growth of efflux-deficient E. coli DRC39 – strain DRC39, OD650, 48 h, E. coli filamentation inducers, primary screen (AID 1179);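 also: screen aims at cell division blockers that make cells filament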; conditions: E. coli DRC39 delta-acrAB growth, higher = more signal, called active from +8 up or from −8 down
[9] = viability profiling in RPMI8226 myeloma cells – cell-based, resazurin fluorescence, basal, 24 h, PK04 Diversity Set, profiling panel (AID 1180); conditions: higher = more signal;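 also: RPMI8826 multiple myeloma cell line at 5000 cells per well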
[10] = molecular target: E3 ubiquitin-protein ligase XIAP (Homo sapiens) (UniProt P98170); assay: small molecules binding XIAP protein – biophysical, small-molecule microarray, fluorescence 635 nm, primary screen (AID 1181); conditions: higher = more signal;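 also: score merges 667 nm emission and signal to noise over triplicate slides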
E3 ubiquitin-protein ligase XIAP (Homo sapiens), sequence (P98170 whole entry, looked up, the tested form may be a part): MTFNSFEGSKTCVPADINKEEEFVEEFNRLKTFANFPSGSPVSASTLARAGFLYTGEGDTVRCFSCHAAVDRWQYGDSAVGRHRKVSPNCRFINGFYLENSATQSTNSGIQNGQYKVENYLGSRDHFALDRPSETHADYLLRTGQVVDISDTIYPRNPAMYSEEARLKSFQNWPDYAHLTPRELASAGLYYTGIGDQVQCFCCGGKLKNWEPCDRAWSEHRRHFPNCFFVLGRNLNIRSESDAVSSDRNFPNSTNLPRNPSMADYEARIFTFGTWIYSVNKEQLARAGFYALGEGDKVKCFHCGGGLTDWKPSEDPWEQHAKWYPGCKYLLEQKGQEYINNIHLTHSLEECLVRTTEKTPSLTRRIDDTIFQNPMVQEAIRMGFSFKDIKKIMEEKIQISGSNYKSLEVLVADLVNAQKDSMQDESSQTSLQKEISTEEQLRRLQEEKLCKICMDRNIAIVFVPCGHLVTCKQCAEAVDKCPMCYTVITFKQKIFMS

[11] = tested on: XIP peptide (Xip251-270) binding; assay: XIP fragment 251-270 binding compounds – biochemical, small-molecule microarray, fluorescence 635/667 nm, 0.1 µg/mL protein, primary screen (AID 1182); conditions: fluorescent protein binding, 635 nm, higher = more signal, called active from +8 up or from −8 down
[12] = tested on: XIP peptide (Xip251-270); assay: compounds binding XIP fragment 251-270 – biochemical, small-molecule microarray, fluorescence 635/667 nm, 0.5 µg/mL protein, primary screen (AID 1183); conditions: fluorescence 635 nm, higher = more signal
[13] = blood-stage malaria parasite viability loss – strain 3D7, DAPI fluorescence, 100 nL, primary screen (AID 1184);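 also: parasites grown inside human red blood cells in medium with human serum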; conditions: P. falciparum 3D7 growth, 3 d, higher = more signal
[14] = molecular target: Homeobox protein Hox-A13 (Mus musculus) (UniProt Q62424); assay: disruptors of Hoxa13 oligonucleotide interaction – biochemical, fluorescence polarization, labeled oligonucleotide, primary screen (AID 1185); conditions: Hoxa13:DNA binding, 15 min, higher = more signal, called active from +8 up or from −8 down
Homeobox protein Hox-A13 (Mus musculus), sequence (Q62424 whole entry, looked up): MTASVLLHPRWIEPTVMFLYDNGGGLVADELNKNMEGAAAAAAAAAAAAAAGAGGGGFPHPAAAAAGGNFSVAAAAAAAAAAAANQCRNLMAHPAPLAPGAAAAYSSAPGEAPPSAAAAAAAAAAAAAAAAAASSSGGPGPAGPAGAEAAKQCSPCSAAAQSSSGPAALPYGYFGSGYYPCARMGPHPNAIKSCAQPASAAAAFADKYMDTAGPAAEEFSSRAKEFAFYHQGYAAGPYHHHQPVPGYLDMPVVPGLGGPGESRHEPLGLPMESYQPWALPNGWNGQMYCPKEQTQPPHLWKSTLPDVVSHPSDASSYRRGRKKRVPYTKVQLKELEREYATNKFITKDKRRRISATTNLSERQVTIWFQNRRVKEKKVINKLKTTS

Row | SMILES | z-score [1] | z-score [2] | z-score [3] | composite z-score [4] | z-score [5] | z-score [6] | z-score [7] | z-score [8] | z-score [9] | composite z-score [10] | composite z-score [11] | composite z-score [12] | z-score [13] | z-score [14]
1 | CCOC(=O)[C@H](CC(C)C)NC(=O)CCC1CC(OC(=O)NCc2cccc3ccccc23)CC2(CCCC(COC(=O)NCC3CCCCC3)O2)O1 (some centres not stated) | 0.865 | -0.0452 (inactive) | 1.27 (inactive) | -2.33 (inactive) | -1.45 (inactive) | -0.288 (inactive) | -0.765 (inactive) | -0.0838 (inactive) | 0.463 | -0.0333 | -0.145 (inactive) | 0.539 | -2.01 | -4.22 (inactive)
2 | COc1ccc(O[C@H]2C=C[C@@H](c3ccccc3)O[C@@H]2CON=C(C)C)cc1 | 0.163 | -0.964 (inactive) | -0.253 (inactive) | 0.271 (inactive) | 0.936 (inactive) | 0.267 (inactive) | 0.366 (inactive) | -1.8 (inactive) | 0.224 | 0.511 | 0.862 (inactive) | 0.267 | 0.894 | 2.39 (inactive)
3 | COc1ccc(O[C@H]2C=C[C@@H](c3ccccc3)O[C@@H]2COC(=O)CCC(C)=NO[C@@H]2O[C@H](COC(C)=O)[C@@H](OC(C)=O)[C@H](OC(C)=O)[C@H]2OC(C)=O)cc1 | 0.0729 | 1.64 (inactive) | -0.169 (inactive) | 0.671 (inactive) | -0.585 (inactive) | 1.37 (inactive) | 0.486 (inactive) | 0.167 (inactive) | 0.111 | 0.461 | 0.427 (inactive) | 0.495 | -0.0102 | -4.34 (inactive)
4 | CCOC(=O)[C@H](Cc1ccccc1)NC(=O)CCC1CC(OC(=O)NCc2ccc3c(c2)OCO3)CC2(CCCC(COC(=O)NCCc3ccccc3OC)O2)O1 (some centres not stated) | -0.23 | 0.911 (inactive) | -0.32 (inactive) | 0.0964 (inactive) | 0.426 (inactive) | 0.824 (inactive) | -0.0754 (inactive) | -0.731 (inactive) | 0.0481 | -0.024 | 0.581 (inactive) | 0.798 | -1.78 | -4 (inactive)
5 | CC(C)CON=C1C[C@@H](O)[C@@H](O)[C@@H]2[C@@H]3C(=O)N(C(C)(C)C)C(=O)[C@@H]3CC[C@H]12 | -0.184 | 0.528 (inactive) | -0.426 (inactive) | 0.15 (inactive) | -0.613 (inactive) | -0.131 (inactive) | 0.366 (inactive) | 0.476 (inactive) | -0.246 | -0.102 | 1.9 (inactive) | 0.494 | 1.75 | -0.219 (inactive)
6 | O=C1[C@H]2[C@H]3[C@H](O)[C@H](O)CC(=NO[C@@H]4O[C@H](CO)[C@@H](O)[C@H](O)[C@H]4O)[C@H]3CC[C@H]2C(=O)N1c1cccc(Oc2ccccc2)c1 | 0.648 | 0.439 (inactive) | -0.0137 (inactive) | 0.0087 (inactive) | -0.708 (inactive) | -0.929 (inactive) | -0.0313 (inactive) | -0.49 (inactive) | 0.394 | -0.0773 | -0.373 (inactive) | 0.538 | -0.418 | -1.68 (inactive)
7 | CO[C@@H]1C=CCC(=O)N2CCC[C@H]2C(=O)OC[C@@H](C)C(=O)OC[C@H]1C | 1.12 | -0.62 (inactive) | 0.866 (inactive) | 0.321 (inactive) | 0.659 (inactive) | -0.841 (inactive) | 0.947 (inactive) | 0.977 (inactive) | 0.218 | 0.104 | 0.229 (inactive) | 0.826 | 0.432 | 0.772 (inactive)
8 | COC(=O)CC=C[C@@H](C)[C@@H](C=NOC[C@@H](O)[C@H]1O[C@@H]2OC(C)(C)O[C@@H]2[C@H]1O)NS(=O)(=O)c1ccc(C)cc1 | -0.687 | 0.185 (inactive) | -0.502 (inactive) | -0.241 (inactive) | 0.453 (inactive) | 0.0095 (inactive) | -0.336 (inactive) | 0.447 (inactive) | -0.609 | -0.0445 | 0.0133 (inactive) | -0.0003 | 1.4 | 0.413 (inactive)
9 | CC(C)=CCCC(C)=CCON=C1C[C@@H](O)[C@@H](O)[C@@H]2[C@@H]3C(=O)N(C(C)(C)C)C(=O)[C@@H]3CC[C@@H]12 | -0.976 | -0.0139 (inactive) | 0.408 (inactive) | 0.661 (inactive) | 1.23 (inactive) | -0.0348 (inactive) | -0.106 (inactive) | -1.26 (inactive) | -0.11 | -0.172 | -0.119 (inactive) | 0.233 | -1.34 | -1.09 (inactive)
10 | COC(=O)[C@@H]1CC[C@H](C)[C@@H](c2ccc(C)cc2)N1C(=O)c1ccc(C=NO[C@@H](C)c2cn([C@H](CO)Cc3ccccc3)nn2)cc1 | -1.27 | -0.476 (inactive) | -1.93 (inactive) | -1.41 (inactive) | 0.171 (inactive) | 1.35 (inactive) | 0.836 (inactive) | 0.161 (inactive) | -1.16 | -0.102 | -0.0658 (inactive) | 0.739 | -0.309 | -5.13 (inactive)
11 | CO[C@@H]1COC(=O)[C@@H](C)NC(=O)CC=C[C@@H](C)[C@H](NS(=O)(=O)c2ccc(C)cc2)COC(=O)[C@H](C)NC(=O)CC=C[C@H]1C | 0.63 | -0.673 (inactive) | 0.416 (inactive) | 0.0059 (inactive) | -0.212 (inactive) | -0.489 (inactive) | 1.39 (inactive) | 0.428 (inactive) | 1.08 | -0.202 | 0.199 (inactive) | 0.113 | 0.327 | -0.348 (inactive)
12 | COC(=O)CC=C[C@@H](C)[C@@H](C=NO[C@@H]1O[C@H](COC(C)=O)[C@@H](OC(C)=O)[C@H](OC(C)=O)[C@H]1OC(C)=O)OC | 0.992 | -0.298 (inactive) | -0.205 (inactive) | 0.159 (inactive) | 0.0738 (inactive) | -0.0389 (inactive) | -1.03 (inactive) | -0.932 (inactive) | 0.672 | 0.127 | -0.865 (inactive) | -0.17 | -0.0925 | -2.16 (inactive)
13 | CO[C@@H]1COC(=O)CC=C[C@@H](C)[C@H](OC)COC(=O)[C@@H](C)COC(=O)CC=C[C@H]1C | 0.225 | -0.621 (inactive) | 0.586 (inactive) | 0.577 (inactive) | -0.225 (inactive) | 0.401 (inactive) | 0.666 (inactive) | 0.733 (inactive) | 0.151 | -0.0264 | -0.0671 (inactive) | -0.497 | 0.301 | 0.372 (inactive)
14 | CCCNC(=O)OC[C@H]1O[C@H](CCON=C(C)CCC(=O)OC[C@H]2O[C@H](c3ccccc3)C=C[C@@H]2Oc2ccc(OC)cc2)C=C[C@@H]1Oc1ccc(OC)cc1 | 0.704 | 0.195 (inactive) | 0.205 (inactive) | -1.13 (inactive) | 0.0525 (inactive) | 0.17 (inactive) | 0.629 (inactive) | 0.363 (inactive) | 1.31 | -0.171 | 0.146 (inactive) | -0.138 | -0.935 | -2.1 (inactive)
15 | COC(=O)[C@H](C)NC(=O)CCC1CC(OC(=O)NCc2ccc3c(c2)OCO3)CC2(CCCC(COC(=O)NCC(c3ccccc3)c3ccccc3)O2)O1 (some centres not stated) | 0.0245 | -1.23 (inactive) | 0.177 (inactive) | -2.67 (inactive) | -0.895 (inactive) | 0.0477 (inactive) | -0.341 (inactive) | 0.532 (inactive) | -0.0511 | -0.0734 | 1.93 (inactive) | 0.699 | -1.77 | -6.84 (inactive)
16 | COC(=O)CC=C[C@@H](C)[C@@H](C=NO[C@@H](C)c1cc(-c2c(C)cc(C)cc2C)no1)NS(=O)(=O)c1ccc(C)cc1 | 0.245 | -0.358 (inactive) | -0.019 (inactive) | -2.27 (inactive) | -0.998 (inactive) | -0.2 (inactive) | -1.1 (inactive) | -1.55 (inactive) | -0.33 | -0.169 | -0.105 (inactive) | -0.91 | -0.842 | -2.92 (inactive)
17 | O=C1CCCC(C2=CCCCC2=O)C1 (configuration not stated) | -0.575 | 0.0749 (inactive) | -1.83 (inactive) | 0.153 (inactive) | 0.663 (inactive) | 0.541 (inactive) | 0.998 (inactive) | 0.524 (inactive) | -1.01 | 0.197 | -0.273 (inactive) | 0.0997 | 0.488 | -1.63 (inactive)
18 | CO[C@@H]1COC(=O)[C@@H]2CCCN2C(=O)[C@@H](C)COC(=O)CC=C[C@H]1C | 1.09 | 0.755 (inactive) | 0.468 (inactive) | -0.385 (inactive) | -0.749 (inactive) | 0.0994 (inactive) | 0.207 (inactive) | -0.179 (inactive) | 0.189 | -0.273 | 0.523 (inactive) | 0.569 | 0.442 | -0.236 (inactive)
